# According to article PMC11062922 (Nature Chemical Biology, 2023):
# What was measured:
# ADCK5 = details: read-out: apparent Kd; compound concentrations:100 nM and 1000 nM (sheet 'Lestaurtinib' of Supplementary Table 1),run:Lestaurtinib_02443_R1,Plate:MR009; n = 1
# DAPK3 = details: read-out: apparent Kd; compound concentrations:100 nM and 1000 nM (sheet 'Lestaurtinib' of Supplementary Table 1),run:Lestaurtinib_02443_R1,Plate:MR009; n = 1
# HCK = details: read-out: apparent Kd; compound concentrations:100 nM and 1000 nM (sheet 'Lestaurtinib' of Supplementary Table 1),run:Lestaurtinib_02422_R1,Plate:MR006; n = 1
# MAPK14 = details: read-out: apparent Kd; compound concentrations:100 nM and 1000 nM (sheet 'Lestaurtinib' of Supplementary Table 1),run:Lestaurtinib_02422_R1,Plate:MR006; n = 1
# SMC2 = tested on: SMC2; set-up: species or system human, MV4-11 + K-562 + COLO205 + SK-N-BE2 + OVCAR-8; details: read-out: apparent Kd; compound concentrations: 100 nM and 1000 nM (sheet 'Samples'), CATDS: 0.46661242360410599; n = 1
# TESK2 = tested on: TESK2; set-up: species or system human, MV4-11 + K-562 + COLO205 + SK-N-BE2 + OVCAR-8; details: read-out: apparent Kd; compound concentrations: 100 nM and 1000 nM (sheet 'Samples'), CATDS: 1; n = 1
# RIPK3 = tested on: RIPK3; set-up: species or system human, MV4-11 + K-562 + COLO205 + SK-N-BE2 + OVCAR-8; details: read-out: apparent Kd; compound concentrations: 100 nM and 1000 nM (sheet 'Samples'), CATDS: 0.41855483652365999; n = 1
# PTK2 = tested on: PTK2; set-up: species or system human, MV4-11 + K-562 + COLO205 + SK-N-BE2 + OVCAR-8; details: read-out: apparent Kd; compound concentrations: 100 nM and 1000 nM (sheet 'Samples'), CATDS: 1; n = 1
# PRKD2 = tested on: PRKD2; set-up: species or system human, MV4-11 + K-562 + COLO205 + SK-N-BE2 + OVCAR-8; details: read-out: apparent Kd; compound concentrations:100 nM and 1000 nM (sheet 'Samples'); n = 1
# PRKD3 = tested on: PRKD3; set-up: species or system human, MV4-11 + K-562 + COLO205 + SK-N-BE2 + OVCAR-8; details: read-out: apparent Kd; compound concentrations:100 nM and 1000 nM (sheet 'Samples'); n = 1
# RABL3 = tested on: RABL3; set-up: species or system human, MV4-11 + K-562 + COLO205 + SK-N-BE2 + OVCAR-8; details: read-out: apparent Kd; compound concentrations:100 nM and 1000 nM (sheet 'Samples'); n = 1
# TGFBR1 = tested on: TGFBR1; set-up: species or system human, MV4-11 + K-562 + COLO205 + SK-N-BE2 + OVCAR-8; details: read-out: apparent Kd; compound concentrations:100 nM and 1000 nM (sheet 'Samples'); n = 1
# TGFBR2 = tested on: TGFBR2; set-up: species or system human, MV4-11 + K-562 + COLO205 + SK-N-BE2 + OVCAR-8; details: read-out: apparent Kd; compound concentrations:100 nM and 1000 nM (sheet 'Samples'); n = 1
# TNIK = tested on: TNIK; set-up: species or system human, MV4-11 + K-562 + COLO205 + SK-N-BE2 + OVCAR-8; details: read-out: apparent Kd; compound concentrations:100 nM and 1000 nM (sheet 'Samples'); n = 1
# PRKCZ = tested on: PRKCZ; set-up: species or system human, MV4-11 + K-562 + COLO205 + SK-N-BE2 + OVCAR-8; details: read-out: apparent Kd; compound concentrations:100 nM and 1000 nM (sheet 'Samples'); n = 1
# PRKX;PRKY = tested on: PRKX;PRKY; set-up: species or system human, MV4-11 + K-562 + COLO205 + SK-N-BE2 + OVCAR-8; details: read-out: apparent Kd; compound concentrations: 100 nM and 1000 nM (sheet 'Samples'), CATDS: 0.167379705383528; n = 1
# PRKG1 = tested on: PRKG1; set-up: species or system human, MV4-11 + K-562 + COLO205 + SK-N-BE2 + OVCAR-8; details: read-out: apparent Kd; compound concentrations:100 nM and 1000 nM (sheet 'Samples'); n = 1
# RAB5C = tested on: RAB5C; set-up: species or system human, MV4-11 + K-562 + COLO205 + SK-N-BE2 + OVCAR-8; details: read-out: apparent Kd; compound concentrations: 100 nM and 1000 nM (sheet 'Samples'), CATDS: 1; n = 1
# RET = tested on: RET; set-up: species or system human, MV4-11 + K-562 + COLO205 + SK-N-BE2 + OVCAR-8; details: read-out: apparent Kd; compound concentrations:100 nM and 1000 nM (sheet 'Samples'); n = 1
# STK10 = tested on: STK10; set-up: species or system human, MV4-11 + K-562 + COLO205 + SK-N-BE2 + OVCAR-8; details: read-out: apparent Kd; compound concentrations: 100 nM and 1000 nM (sheet 'Samples'), CATDS: 0.394091035560725; n = 1
molecule,measurement,setting,value
Lestaurtinib,potency estimated from few doses,ADCK5,2240 nM
same,potency estimated from few doses,DAPK3,1580 nM
same,potency estimated from few doses,HCK,1300 nM
same,potency estimated from few doses,MAPK14,1150 nM
N#Cc1ccc(C(=O)c2cnn(-c3ccc(F)cc3)c2N)cc1 [RO1153198-000],potency estimated from few doses,SMC2,2040 nM
Cc1nn(-c2ccccc2)c(O)c1C(=O)c1ccccc1 [RO1151080-000],potency estimated from few doses,TESK2,1360 nM
c1ccc(Oc2ccc(Nc3ccnc4ccc(-c5ccccn5)cc34)cc2)cc1 [GW407034X],potency estimated from few doses,RIPK3,429 nM
COc1cc2c(cc1Nc1nc(Nc3cccc(F)c3C(N)=O)c3cc[nH]c3n1)N(C(=O)CN1CCN(C(C)C)CC1)CC2 [GSK1751853A],potency estimated from few doses,PTK2,1210 nM
Cc1cccc(-c2n[nH]cc2-c2ccc3ncccc3n2)n1 [GW786460X],potency estimated from few doses,PRKD2,465 nM
same,potency estimated from few doses,PRKD3,640 nM
same,potency estimated from few doses,RABL3,1260 nM
same,potency estimated from few doses,TGFBR1,1.39 nM
same,potency estimated from few doses,TGFBR2,112 nM
same,potency estimated from few doses,TNIK,1720 nM
O=C(Nc1n[nH]c2cc(-c3cccs3)ccc12)C1CC1 [SB-731284],potency estimated from few doses,PRKCZ,1850 nM
CC1=C(C(=O)Nc2cc3cn[nH]c3cc2F)C(c2ccc(C(F)(F)F)cc2)CC(=O)N1 (centres unmarked) [GSK429286A],potency estimated from few doses,PRKX;PRKY,2000 nM
CCn1c(-c2nonc2N)nc2cnc(Oc3cccc(NC(=O)c4ccc(N(C)C)cc4)c3)cc21 [GSK248233A],potency estimated from few doses,PRKG1,227 nM
Fc1ccc(-c2c(-c3ccncc3)n(CCN3CCOCC3)c3cccnc23)cc1 [RO1154507-000],potency estimated from few doses,RAB5C,223 nM
Cl.O=C(Nc1ccc(Oc2ccc3[nH]c(NC(=O)c4ccccc4)nc3c2)cc1)Nc1cc(C(F)(F)F)ccc1F [GW709042A],potency estimated from few doses,RET,1420 nM
COc1cc2ncn(-c3cc(OCC4CCCO4)c(C(N)=O)s3)c2cc1OC (centres unmarked) [GSK204607A],potency estimated from few doses,STK10,614 nM
